ChEMBL document CHEMBL2218924, “A broad activity screen in support of a chemogenomic map for kinase signalling research and drug discovery” (Biochem J, 2013)

Columns and labels:
[1] = molecular target: T1, Mitogen-activated protein kinase kinase kinase 7 (Homo sapiens) (UniProt O43318); settings: at 1 µM
T1 sequence (whole entry): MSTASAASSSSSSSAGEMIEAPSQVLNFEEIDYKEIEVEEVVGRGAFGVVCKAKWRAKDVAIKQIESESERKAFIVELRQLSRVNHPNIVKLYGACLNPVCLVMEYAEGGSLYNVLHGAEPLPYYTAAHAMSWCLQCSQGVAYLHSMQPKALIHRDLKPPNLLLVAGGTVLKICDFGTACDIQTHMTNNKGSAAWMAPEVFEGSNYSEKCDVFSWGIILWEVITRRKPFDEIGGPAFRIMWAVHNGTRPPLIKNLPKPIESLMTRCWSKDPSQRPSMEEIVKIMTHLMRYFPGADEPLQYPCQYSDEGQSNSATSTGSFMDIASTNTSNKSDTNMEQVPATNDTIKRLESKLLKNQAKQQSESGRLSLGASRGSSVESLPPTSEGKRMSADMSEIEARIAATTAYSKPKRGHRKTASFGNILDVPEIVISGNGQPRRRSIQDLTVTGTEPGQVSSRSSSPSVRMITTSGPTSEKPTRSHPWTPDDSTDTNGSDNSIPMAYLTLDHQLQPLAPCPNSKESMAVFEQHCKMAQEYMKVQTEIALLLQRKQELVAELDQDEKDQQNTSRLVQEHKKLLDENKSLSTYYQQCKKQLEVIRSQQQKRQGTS

[2] = molecular target: T1, Mitogen-activated protein kinase kinase kinase 7 (Homo sapiens); settings: at 10 µM
[3] = molecular target: T2, Serine/threonine-protein kinase TAO1 (Homo sapiens) (UniProt Q7L7X3); settings: at 10 µM
T2 sequence (whole entry): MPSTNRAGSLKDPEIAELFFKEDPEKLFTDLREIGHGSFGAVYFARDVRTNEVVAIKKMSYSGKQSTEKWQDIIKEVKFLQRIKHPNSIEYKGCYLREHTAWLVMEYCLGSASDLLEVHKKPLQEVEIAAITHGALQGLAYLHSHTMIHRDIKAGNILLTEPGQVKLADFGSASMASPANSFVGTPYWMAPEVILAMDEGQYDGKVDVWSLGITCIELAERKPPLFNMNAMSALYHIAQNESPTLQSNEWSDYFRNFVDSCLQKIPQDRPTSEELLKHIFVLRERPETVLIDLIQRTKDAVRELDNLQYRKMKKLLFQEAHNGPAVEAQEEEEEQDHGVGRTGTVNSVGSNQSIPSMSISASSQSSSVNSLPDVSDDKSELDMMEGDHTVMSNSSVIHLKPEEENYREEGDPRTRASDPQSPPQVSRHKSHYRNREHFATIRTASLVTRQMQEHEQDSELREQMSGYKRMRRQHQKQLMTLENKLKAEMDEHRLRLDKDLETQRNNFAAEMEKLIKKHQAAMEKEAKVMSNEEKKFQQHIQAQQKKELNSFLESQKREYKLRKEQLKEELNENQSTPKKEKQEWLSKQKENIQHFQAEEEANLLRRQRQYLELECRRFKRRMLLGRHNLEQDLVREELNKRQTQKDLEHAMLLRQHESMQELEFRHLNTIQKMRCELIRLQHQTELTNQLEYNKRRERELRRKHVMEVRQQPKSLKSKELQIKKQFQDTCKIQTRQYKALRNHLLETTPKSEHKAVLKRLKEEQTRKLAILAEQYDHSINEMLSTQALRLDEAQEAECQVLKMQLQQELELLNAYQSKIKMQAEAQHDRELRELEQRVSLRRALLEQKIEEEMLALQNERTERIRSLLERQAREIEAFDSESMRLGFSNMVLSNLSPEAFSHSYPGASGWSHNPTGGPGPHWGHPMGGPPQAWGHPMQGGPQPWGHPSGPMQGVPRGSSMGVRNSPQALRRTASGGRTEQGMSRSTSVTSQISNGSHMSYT

[4] = molecular target: T3, Serine/threonine-protein kinase TAO2 (Homo sapiens) (UniProt Q9UL54); settings: at 1 µM
T3 sequence (whole entry): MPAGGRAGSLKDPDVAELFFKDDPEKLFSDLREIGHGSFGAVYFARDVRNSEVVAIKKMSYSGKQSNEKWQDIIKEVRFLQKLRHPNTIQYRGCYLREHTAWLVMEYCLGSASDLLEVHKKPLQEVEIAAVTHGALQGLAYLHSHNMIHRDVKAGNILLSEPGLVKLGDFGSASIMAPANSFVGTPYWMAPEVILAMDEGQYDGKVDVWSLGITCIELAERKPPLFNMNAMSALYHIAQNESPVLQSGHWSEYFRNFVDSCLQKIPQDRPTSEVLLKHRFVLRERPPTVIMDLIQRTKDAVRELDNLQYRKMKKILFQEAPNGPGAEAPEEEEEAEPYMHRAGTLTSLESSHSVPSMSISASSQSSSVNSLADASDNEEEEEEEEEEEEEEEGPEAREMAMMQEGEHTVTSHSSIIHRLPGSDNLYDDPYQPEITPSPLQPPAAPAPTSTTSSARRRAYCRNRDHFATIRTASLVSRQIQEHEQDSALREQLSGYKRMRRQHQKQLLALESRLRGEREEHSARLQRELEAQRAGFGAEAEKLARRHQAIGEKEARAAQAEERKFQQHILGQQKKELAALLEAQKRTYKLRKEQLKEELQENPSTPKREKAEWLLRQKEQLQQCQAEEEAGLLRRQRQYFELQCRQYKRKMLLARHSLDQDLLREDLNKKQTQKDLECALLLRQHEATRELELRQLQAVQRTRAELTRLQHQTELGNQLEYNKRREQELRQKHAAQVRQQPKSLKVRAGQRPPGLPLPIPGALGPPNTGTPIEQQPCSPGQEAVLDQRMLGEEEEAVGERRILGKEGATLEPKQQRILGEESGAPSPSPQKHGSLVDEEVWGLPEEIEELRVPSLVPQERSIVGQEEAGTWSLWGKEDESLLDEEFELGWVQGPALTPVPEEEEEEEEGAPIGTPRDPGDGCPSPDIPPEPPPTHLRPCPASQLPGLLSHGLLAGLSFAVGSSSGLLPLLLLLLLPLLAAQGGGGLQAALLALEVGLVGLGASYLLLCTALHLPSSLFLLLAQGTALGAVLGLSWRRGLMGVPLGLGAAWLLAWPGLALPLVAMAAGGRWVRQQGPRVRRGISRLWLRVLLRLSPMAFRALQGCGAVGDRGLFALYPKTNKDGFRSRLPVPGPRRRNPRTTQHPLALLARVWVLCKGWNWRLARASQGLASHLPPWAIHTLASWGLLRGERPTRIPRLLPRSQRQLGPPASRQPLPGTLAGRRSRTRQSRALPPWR

[5] = molecular target: T3, Serine/threonine-protein kinase TAO2 (Homo sapiens); settings: at 10 µM
[6] = molecular target: T4, Serine/threonine-protein kinase TBK1 (Homo sapiens) (UniProt Q9UHD2); settings: at 1 µM
T4 sequence (whole entry): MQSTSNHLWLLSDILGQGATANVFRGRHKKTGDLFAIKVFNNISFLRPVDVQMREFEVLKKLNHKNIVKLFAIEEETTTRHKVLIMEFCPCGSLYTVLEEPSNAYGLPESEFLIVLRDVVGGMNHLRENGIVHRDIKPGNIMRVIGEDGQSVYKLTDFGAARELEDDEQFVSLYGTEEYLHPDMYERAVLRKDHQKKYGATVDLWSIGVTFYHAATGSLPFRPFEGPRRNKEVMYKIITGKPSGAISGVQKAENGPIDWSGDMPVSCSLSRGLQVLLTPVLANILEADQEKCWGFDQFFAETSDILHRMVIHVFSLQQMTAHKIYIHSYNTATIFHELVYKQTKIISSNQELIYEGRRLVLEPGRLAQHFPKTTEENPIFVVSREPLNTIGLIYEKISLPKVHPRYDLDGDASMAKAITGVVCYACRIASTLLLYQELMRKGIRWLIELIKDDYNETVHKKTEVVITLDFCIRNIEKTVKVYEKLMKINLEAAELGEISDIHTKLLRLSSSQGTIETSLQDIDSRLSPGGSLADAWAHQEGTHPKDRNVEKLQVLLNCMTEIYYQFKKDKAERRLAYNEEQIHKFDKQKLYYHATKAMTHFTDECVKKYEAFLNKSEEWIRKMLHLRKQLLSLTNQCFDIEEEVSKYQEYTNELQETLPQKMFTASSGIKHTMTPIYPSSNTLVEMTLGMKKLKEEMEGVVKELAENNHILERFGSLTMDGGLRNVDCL

[7] = molecular target: T4, Serine/threonine-protein kinase TBK1 (Homo sapiens); settings: at 10 µM
[8] = molecular target: T5, TGF-beta receptor type-1 (Homo sapiens) (UniProt P36897); settings: at 1 µM
T5 sequence (whole entry): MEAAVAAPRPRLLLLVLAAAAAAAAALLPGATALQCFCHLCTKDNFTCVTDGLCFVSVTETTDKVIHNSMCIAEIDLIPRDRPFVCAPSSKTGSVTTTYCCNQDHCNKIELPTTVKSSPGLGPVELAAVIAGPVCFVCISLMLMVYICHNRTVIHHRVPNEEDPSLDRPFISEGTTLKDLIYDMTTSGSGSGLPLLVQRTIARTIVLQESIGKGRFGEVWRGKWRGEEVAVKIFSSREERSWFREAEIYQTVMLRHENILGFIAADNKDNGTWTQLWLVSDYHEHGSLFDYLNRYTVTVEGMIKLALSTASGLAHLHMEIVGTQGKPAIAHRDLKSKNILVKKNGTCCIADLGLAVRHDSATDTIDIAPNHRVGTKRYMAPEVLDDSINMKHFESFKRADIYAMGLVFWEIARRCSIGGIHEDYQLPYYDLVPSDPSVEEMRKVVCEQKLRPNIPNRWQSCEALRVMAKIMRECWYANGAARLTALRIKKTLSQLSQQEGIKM

[9] = molecular target: T5, TGF-beta receptor type-1 (Homo sapiens); settings: at 10 µM
[10] = molecular target: T6, Inhibitor of nuclear factor kappa-B kinase subunit alpha (Homo sapiens) (UniProt O15111); settings: at 1 µM
T6 sequence (whole entry): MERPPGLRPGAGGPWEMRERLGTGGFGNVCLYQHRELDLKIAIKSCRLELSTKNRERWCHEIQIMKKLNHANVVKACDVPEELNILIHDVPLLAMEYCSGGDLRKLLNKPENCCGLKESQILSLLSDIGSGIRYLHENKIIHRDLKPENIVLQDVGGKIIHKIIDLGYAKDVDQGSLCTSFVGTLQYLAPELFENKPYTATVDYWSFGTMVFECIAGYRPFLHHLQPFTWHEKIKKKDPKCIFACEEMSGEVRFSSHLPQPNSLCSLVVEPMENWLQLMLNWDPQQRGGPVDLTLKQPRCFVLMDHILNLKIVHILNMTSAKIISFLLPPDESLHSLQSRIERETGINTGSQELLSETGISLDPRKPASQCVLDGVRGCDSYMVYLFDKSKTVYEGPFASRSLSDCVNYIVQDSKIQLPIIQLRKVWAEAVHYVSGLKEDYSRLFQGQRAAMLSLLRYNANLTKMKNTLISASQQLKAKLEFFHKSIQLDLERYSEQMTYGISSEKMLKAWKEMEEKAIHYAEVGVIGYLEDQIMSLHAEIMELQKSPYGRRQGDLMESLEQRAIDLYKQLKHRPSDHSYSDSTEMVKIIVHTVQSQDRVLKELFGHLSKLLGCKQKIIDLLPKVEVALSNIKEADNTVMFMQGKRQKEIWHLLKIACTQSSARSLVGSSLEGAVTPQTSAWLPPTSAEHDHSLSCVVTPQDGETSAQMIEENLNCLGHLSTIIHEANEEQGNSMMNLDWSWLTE

[11] = molecular target: T6, Inhibitor of nuclear factor kappa-B kinase subunit alpha (Homo sapiens); settings: at 10 µM
[12] = molecular target: T7, Inhibitor of nuclear factor kappa-B kinase subunit beta (Homo sapiens) (UniProt O14920); settings: at 1 µM
T7 sequence (whole entry): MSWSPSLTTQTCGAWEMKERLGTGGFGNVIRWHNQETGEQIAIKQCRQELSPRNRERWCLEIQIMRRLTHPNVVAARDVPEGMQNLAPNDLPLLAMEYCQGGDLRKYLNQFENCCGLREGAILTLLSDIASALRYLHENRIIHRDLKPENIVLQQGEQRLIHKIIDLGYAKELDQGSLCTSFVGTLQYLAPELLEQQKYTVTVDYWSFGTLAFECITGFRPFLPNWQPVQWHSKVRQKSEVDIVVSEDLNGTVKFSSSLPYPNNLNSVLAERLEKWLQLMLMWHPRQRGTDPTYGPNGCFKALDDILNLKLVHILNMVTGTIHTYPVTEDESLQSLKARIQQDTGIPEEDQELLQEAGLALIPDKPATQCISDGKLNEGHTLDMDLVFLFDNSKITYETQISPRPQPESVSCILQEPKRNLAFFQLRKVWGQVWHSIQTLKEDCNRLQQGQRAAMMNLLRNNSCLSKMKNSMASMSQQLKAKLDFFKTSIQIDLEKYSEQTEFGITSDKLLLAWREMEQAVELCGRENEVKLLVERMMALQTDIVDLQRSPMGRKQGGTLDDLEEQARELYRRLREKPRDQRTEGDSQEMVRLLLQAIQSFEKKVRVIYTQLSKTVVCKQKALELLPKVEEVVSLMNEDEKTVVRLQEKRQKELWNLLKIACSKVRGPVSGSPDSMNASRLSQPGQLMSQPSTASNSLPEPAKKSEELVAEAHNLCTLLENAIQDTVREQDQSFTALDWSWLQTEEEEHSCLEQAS

[13] = molecular target: T7, Inhibitor of nuclear factor kappa-B kinase subunit beta (Homo sapiens); settings: at 10 µM

## Nc1n[nH]c2nc3ccccc3nc12
[1]
  residual activity: 91%
[2]
  residual activity: 74%
[3]
  residual activity: 75%
[4]
  residual activity: 93%
[5]
  residual activity: 85%
[6]
  residual activity: 78%
[7]
  residual activity: 63%
[8]
  residual activity: 91%
[9]
  residual activity: 82%
[10]
  residual activity: 93%
[11]
  residual activity: 69%
[12]
  residual activity: 122%
[13]
  residual activity: 90%
